Bioassay records from PubChem BioAssay.
Shown are actives, neighbours in structure and some others; about 5.4% of the full set was active somewhere.
ALR H2O2 inh = human ALR oxidase inhibition via reduced H2O2; P55789; purified ALR, DTT oxidation, H2O2 HRP-luminol luminescence; inhibition, % (concentration not given with the values); hit rate 3.8% among 290,000; AID 485317;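 active = mean replicate inhibition above about 79%, with every replicate also reaching it, limit read from the data; inconclusive = only one of the two criteria met; inactive = mean below limit and not every replicate reaching it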
Target sequence (P55789 whole entry, looked up): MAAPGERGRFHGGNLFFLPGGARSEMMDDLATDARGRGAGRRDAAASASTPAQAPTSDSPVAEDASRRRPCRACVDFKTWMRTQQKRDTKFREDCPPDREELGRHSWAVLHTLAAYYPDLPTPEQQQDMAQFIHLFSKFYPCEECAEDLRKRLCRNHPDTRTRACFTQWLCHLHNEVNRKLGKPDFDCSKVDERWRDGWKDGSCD
CSC inhib = blocks cancer stem cells | hit rate 1.1% among 300,000 | AID 2717 | cancer stem cell-like cells viability, luminescence | inhibition, % at 7.5 µM; in the data active = inhibition above about 75%; inconclusive = no clear call, values can overlap the other calls; tested in HMLE shEcad cells
PP5 primary = PP5 (human) phosphatase inhibition. P53041. purified PP5c, OMFP substrate fluorescence. inhibition, % at 6.7 µM. hit rate 0.18% among 320,000. AID 1987;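 active = inhibition above the campaign's mean inhibition across all tested compounds plus 3 SD, cut at about 9.5% in these data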;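 note: 0% = DMSO only and 100% = 100 µM cantharidin control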
Target sequence (P53041 whole entry, looked up): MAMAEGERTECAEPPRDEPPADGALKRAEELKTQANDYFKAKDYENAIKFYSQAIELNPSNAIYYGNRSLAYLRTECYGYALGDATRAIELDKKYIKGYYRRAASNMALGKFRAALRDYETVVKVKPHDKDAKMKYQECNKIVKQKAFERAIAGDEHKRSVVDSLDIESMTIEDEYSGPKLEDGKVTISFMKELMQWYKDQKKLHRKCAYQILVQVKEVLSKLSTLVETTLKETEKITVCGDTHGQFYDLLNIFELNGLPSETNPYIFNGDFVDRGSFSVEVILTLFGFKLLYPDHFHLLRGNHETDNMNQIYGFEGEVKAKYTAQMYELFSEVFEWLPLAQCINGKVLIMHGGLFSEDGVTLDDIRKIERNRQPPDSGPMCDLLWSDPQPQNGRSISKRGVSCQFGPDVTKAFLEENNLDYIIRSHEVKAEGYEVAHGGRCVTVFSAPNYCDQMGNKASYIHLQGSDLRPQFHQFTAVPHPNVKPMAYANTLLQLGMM
PP1 counter = PP1-alpha (human) inhibition in PP5 counter-screen. P62136. purified PP1alpha, OMFP fluorescence. inhibition, % at 6.7 µM. hit rate 0.9% among 320,000;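 active = inhibition above the mean inhibition of all tested compounds plus 3 SD, computed separately for each screening campaign, cut at about 15% in these data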
Calb FLC = C. albicans growth modulation with fluconazole | C. albicans CaCi-2 (fluconazole-resistant clinical isolate) + fluconazole, Alamar Blue growth, 48 h | hit rate 0.57% among 300,000 | growth inhibition, % (test concentration not listed);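 active = growth inhibition above about 58% in most replicates, limit read from the data, passing the limit was not always enough; inconclusive = exactly half the replicates above a set limit; inactive = most replicates below a set limit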;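 note: all wells also contain fluconazole at 8 µg/ml as a sub-toxic cotreatment; 0% = median of DMSO wells and 100% = median of geldanamycin control wells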
* = called active by the depositor; ? = inconclusive; nt = not tested or not shown.

SMILES	ALR H2O2 inh	CSC inhib	PP5 primary	PP1 counter	Calb FLC
CCC1CSC(Nc2ccc(C(=O)/C=C/c3ccc(Br)cc3)cc2)=N1 (stereo not drawn)	-10.4	78.7*	4.0	15.2*	?
Oc1ccc(Br)cc1-c1nc2cnccn2c1NC1CCCCC1	92.1*	26.7	4.2	8.2	-14.7
CC(C)CCN1CCC(n2nccc2NC(=O)C2CCOC2)CC1 (stereo not drawn)	-0.6	17.4	-4.6	-8.2	39.7
CC(=O)C1=C(O)C(=O)N(c2ccc(Br)cn2)C1c1ccc(F)cc1 (stereo not drawn)	4.9	-12.7	1.5	4.3	nt
COc1ccc(S[C@@H](CCN2CC[C@H](NC(=O)OCc3ccccc3)CCC2=O)c2ccccc2)cc1	-18.6	82.4*	nt	nt	nt
Cc1cccc(-n2c(C)cc(/C=N/NC(=O)c3ccc(CN4CCOCC4)cc3)c2C)c1	99.2*	4.6	-1.6	-2.1	5.7
CCN(CC)CCN1c2ccccc2Sc2ccc3ccccc3c21	97.9*	58.6	-1.5	-2.4	19.2
O=C(CN1CCN(c2ccccc2F)CC1)c1ccc(O)c(O)c1	99.0*	15.1	nt	nt	5.5
Cc1ccc(-c2nc(SCC(=O)Nc3cc(S(=O)(=O)N4CCCCC4)ccc3Cl)n[nH]2)cc1	0.0	12.5	2.1	4.7	2.5
COc1nc(Nc2ccc(O)cc2)nc(OC(C(F)(F)F)C(F)(F)F)n1	99.0*	8.3	8.0	2.5	17.8
Cc1ccc(S(=O)(=O)Nc2c(C(=O)O)[nH]c3ccccc23)c(C)c1	98.4*	-6.2	1.9	4.6	nt
c1ccc(N/N=C(\Cc2ncc[nH]2)c2ccccc2)cc1	98.7*	2.2	0.7	-4.8	114.2*
CC(=O)N=C1SC2CS(=O)(=O)CC2N1c1c(Cl)cccc1Cl (stereo not drawn)	-14.8	-12.6	-1.4	0.5	9.3
CCN(CCCNC(=O)c1[nH]c(C)c(C(C)=O)c1C)c1cccc(C)c1	98.6*	2.2	-1.3	-3.9	2.7
Cc1ccc(C)c(N2CCN(C(=O)c3ccc(CS(=O)(=O)c4ccccc4C)o3)CC2)c1	15.3	-1.7	3.9	0.1	19.5
Cc1c(C(=O)Nn2cnnc2)oc2ccccc12	0.9	3.1	2.8	-1.0	-0.6
Cc1cccc(NC(=O)/C=C/c2ccc([N+](=O)[O-])s2)c1	nt	107.1*	1.2	2.8	-0.4
CSCC[C@H](NC(=O)N1CCn2c1nc1ccccc12)C(=O)N1CCCCC1	97.5*	-5.7	1.2	-1.0	-0.9
CCCOc1cccc(C(=O)Nc2cccc(NC(=O)c3ccco3)c2)c1	-12.7	-2.9	4.2	-2.5	4.1
CCOC(=O)N1CCC(NC(=O)CS(=O)(=O)Cc2nc(-c3ccc(OC)cc3)oc2C)CC1	-0.8	17.3	-0.6	0.1	0.3
COc1ccccc1CNC(=O)CS(=O)Cc1nc(-c2ccc(OC)c(OC)c2)oc1C (stereo not drawn)	98.5*	-13.7	1.3	1.5	-5.5
CC(=C/c1ccccc1)/C=N/n1c(-c2ccco2)n[nH]c1=S	97.4*	-9.5	0.5	1.2	45.3
O=C(O)CN1C(=O)C2C3C=CC(C3)C2C1=O (stereo not drawn)	nt	-7.7	0.0	-2.3	5.5
COc1ccc(-c2cc(=O)oc(-c3cccc(C)c3)n2)cc1	-10.2	-1.7	-0.6	-6.4	-4.7
CCOC(=O)CC(=O)CSc1nc2c(sc(=S)n2-c2ccc(OCC)cc2)c(=O)[nH]1	96.5*	14.9	-1.5	3.3	-5.8
SMILES	ALR H2O2 inh	CSC inhib	PP5 primary	PP1 counter	Calb FLC
O=C(NC12CC3CC(CC(C3)C1)C2)N1CCN(c2ccccc2)CC1	nt	-8.0	0.3	2.0	-22.0
CC1=C(C(=O)Nc2ccccc2)C(c2ccco2)C(C#N)=C(SCC(=O)OC(C)C)N1 (stereo not drawn)	36.6	-5.3	2.9	-1.4	?
COc1ccc(C(=O)NCC(=O)N2CC=C(c3ccccc3)CC2)cc1OC	nt	nt	0.8	-0.3	nt
CCn1c(CC(=O)Nc2ccccc2F)nnc1SCC(=O)N1CCOCC1	4.3	-7.4	1.2	2.0	2.4
CCN(CC)CCOc1ncnc2c1oc1ccccc12	-6.5	-10.1	0.2	1.9	-3.7
NC(N)=N/N=C/c1ccc(OCc2ccccc2)cc1	-1.5	35.9	0.5	7.6	-11.7
Cc1ccc(N2NC(=O)/C(=C/c3ccc(-c4ccc(Cl)c(C(=O)O)c4)o3)C2=O)cc1	98.6*	nt	0.5	0.3	-3.1
Cc1ccc2nc(SC(C)C(=O)N3CC(C)OC(C)C3)[nH]c2c1 (stereo not drawn)	-7.5	-5.8	1.8	-2.7	7.6
Cc1ccc(S(=O)(=O)NN2C(=O)c3ccccc3NC2c2cccc(O)c2)cc1 (stereo not drawn)	1.0	nt	0.6	-1.1	-0.6
Cc1ccc(C(=O)CSc2ncnc3ccccc23)o1	98.7*	12.9	2.9	0.6	nt
Cc1cccc(Cc2c(C)nc3c(C(=O)N4CCN(Cc5ccc6c(c5)OCO6)CC4)cnn3c2C)c1	nt	nt	6.1	0.2	15.7
O=C(O)CC(SCC(=O)Nc1ccccc1)C(=O)O (stereo not drawn)	-10.5	-17.3	2.8	-2.3	-1.0
Cc1ccc(C)c(N2CCN(C(=O)C3CCCN(S(=O)(=O)c4cnc[nH]4)C3)CC2)c1 (stereo not drawn)	97.0*	-2.7	2.9	-0.9	0.2
CC(=O)Oc1ccc(N2C(=O)CC(N3CCOCC3)C2=O)cc1 (stereo not drawn)	-6.6	-5.3	0.0	0.5	-6.8
Cc1ccc2[nH]c(-c3cccc(N)c3)cc2c1	98.5*	4.7	3.0	3.7	7.0
COC(=O)COc1cccc2c(=O)n(CC(=O)N3CCCc4ccccc43)ccc12	88.7*	-9.1	1.7	-3.7	4.2
COc1ccc(-c2csc3nc(-c4cccnc4)nc(Cl)c23)cc1OC	97.6*	49.8	-0.1	8.2	12.5
CC(NC(=O)C1CCC(=O)N1Cc1ccccc1Cl)c1ccccc1 (stereo not drawn)	-15.2	-11.5	0.7	-3.5	-9.2
CCOC(=O)C(C)/C(C)=N\Nc1ccc([N+](=O)[O-])cc1[N+](=O)[O-] (stereo not drawn)	-6.7	-1.2	1.0	-0.9	-4.7
Cc1ccc(C)c(Sc2ccc(NC(=O)CCl)cc2)c1	86.2*	14.3	7.0	-1.3	-9.6
CN(C)c1ccc(/C=N/NC(=O)c2ccccc2Cl)cc1	98.3*	27.5	2.8	-3.2	?
COc1ccc(S(=O)(=O)Cc2ccc(C(=O)NCCCN(C)c3ccccc3)o2)cc1	98.6*	-15.1	1.3	-1.9	6.0
CNc1nnc(-c2ccc(N(C)C)cc2)s1	99.5*	11.7	1.2	0.5	nt
Cc1ccc(S(=O)(=O)N2CCCN(S(=O)(=O)c3ccc(C)c(C)c3)CC2)cc1C	-3.1	nt	1.0	0.1	-30.5
Cc1ccc(C2=NN(C(=O)c3cccs3)C(c3ccccc3O)C2)cc1 (stereo not drawn)	5.0	1.9	2.2	1.8	25.8
SMILES	ALR H2O2 inh	CSC inhib	PP5 primary	PP1 counter	Calb FLC
CC1(CCc2ccccc2)NC(=S)N(c2ccc(Cl)cc2)N1 (stereo not drawn)	93.9*	58.9	-3.7	-5.8	1.4
CC(=O)C1C(=O)CC(C)(O)C(C(C)=O)C1c1ccc(N(C)C)cc1 (stereo not drawn)	98.0*	3.3	3.1	-4.3	-11.5
Cc1ccc(S(=O)(=O)NN2C(=O)/C(=C\c3ccc(Cl)cc3)SC2=S)cc1	-2.2	nt	0.2	-0.8	28.9
CC(=O)c1ccc(S(=O)(=O)Nc2cccc(S(=O)(=O)NC3=NCCC3)c2)cc1	99.6*	9.9	-8.0	-8.6	0.6
O=C(CSc1nc(C2CC2)nc2ccccc12)Nc1ccccc1	-4.3	9.9	4.3	7.9	-5.9
COc1ccc(-c2cccc(-c3nc4ccc(Cl)cn4c3NC3CCCCC3)c2)cc1	-1.3	29.1	nt	nt	nt
Nc1ccc2nc(N3CCOCC3)sc2c1	99.3*	-4.9	0.0	-2.5	11.7
O=C1Nc2ccccc2C12NCCc1c2[nH]c2ccccc12 (stereo not drawn)	17.2	nt	1.9	-0.8	25.2
c1cc(CNc2ccc(N3CCOCC3)cc2)ccn1	99.4*	-7.2	1.5	-5.4	-2.2
